Source: PubChem
aSyn 5UTR act = Activators via SNCA 5'UTR binding, MLPCN; activity score, % (tested at 7.5 µM), hits read low; hit rate 7.1% among 300,000; alpha-synuclein 5'UTR reporter, activators screen; in the data active means activity score below about -60%
* = called active by the depositor. Only a sample is shown.

SMILES	aSyn 5UTR act
O=c1sc2ccccc2n1CCCOc1ccccc1	-137*
COc1cc(/C=C/c2cc[n+](C)cc2)ccc1OCC(=O)Nc1ccccc1	-76*
Cc1ccc(-n2ncc3c(NCc4ccco4)ncnc32)cc1C	-183*
Cc1cccc(-c2nc3cc([N+](=O)[O-])ccc3o2)c1	-130*
O=C1CN(c2nc(-c3cccs3)nc3sc4c(c23)CCCC4)CCN1	-109*
COc1cc(C=C2C(=O)OC(C)(C)OC2=O)ccc1OCC(=O)Nc1ccccc1	-123*
CCC(=O)Nc1cccc(-c2nc3ccc(C)cc3o2)c1	-75*
Cc1ccc2nc(-c3ccc4c(c3)OCCO4)cn2c1	110
Cc1ccc(NC(=O)Nc2ccccc2)cc1[N+](=O)[O-]	-145*
O=C(CNC(=O)c1ccccc1F)N/N=C/c1cccs1	-94*
Cc1sc(NC(=O)CS(=O)(=O)c2ccccc2)c(C#N)c1C	-87*
O=C(c1cc(-c2ccc3c(c2)OCO3)on1)N1CCN(c2ccccc2)CC1	-245*
CC(=O)Nc1ccc(Nc2nc(C)c([N+](=O)[O-])c(Nc3ccccc3)n2)cc1	58
CC(=O)Nc1ccc2c(c1)ncn2-c1ccccc1	-110*
COc1ccccc1CC(=O)c1ccc(OCc2ccccc2)cc1	-73*
COc1cccc(NC(=O)Nc2cc(C)ccc2F)c1	-73*
CCc1ccc2c(c1)/C(=C/C(=O)c1cccs1)C(=O)N2	-65*
C/C=C/c1ccc(OCCn2nnc3ccccc32)c(OC)c1	-115*
O=Cc1cc2ccccc2nc1SCc1ccc(Cl)cc1	95
Cc1oc(-c2ccc(Cl)cc2)cc1C(=O)O	-83*
O=C(Nc1nc2c(s1)CN(Cc1ccccc1)CC2)C1CCCC1	-82*
O=[N+]([O-])c1ccc(-c2nc(=S)c3c(o2)CCCC3)cc1	-106*
COCCNC(=O)/C(C#N)=C/c1ccc(OCc2ccccc2)cc1	-141*
O=C(Nc1ccccc1)c1ccc(-c2ccc(F)cc2)s1	-206*
COc1ccc(-c2nnc(NC(=O)c3cccs3)s2)c(OC)c1	-76*
SMILES	aSyn 5UTR act
C/C(N)=C(/C#N)C(=O)CSc1ccc2c(c1)OCCO2	-125*
Cn1cc(/C=C2\SC(=O)N(c3ccccc3)C2=O)c2ccccc21	-217*
Oc1ccc(Br)cc1/C=N/n1cnc2ccccc21	-262*
CC(=O)c1cc(C#N)c(SCc2ccccc2)nc1C	-85*
Cc1ccc(OCc2nc(-c3ccccn3)no2)cc1	-64*
O=C(Nc1ccc2c(c1)OCCO2)c1ccccc1	-98*
C/C(=N\Nc1ccc(Cl)cc1)c1ccccn1	-138*
Cc1nn(-c2ccc(Cl)nn2)c(=O)c2ccccc12	-89*
CCN(C(=O)c1cc2cc3ccc(C)cc3nc2o1)c1ccc(OC)cc1	-307*
O=C(NC(=S)NCC1CCCO1)c1ccc(Br)o1 (stereo not given)	-108*
O=C(c1ccco1)N1CCN(C(=O)N2c3ccccc3Sc3ccccc32)CC1	81
O=[N+]([O-])c1ccc2c(c1)nc1n2CCN(C2CCCCC2)C1	-127*
O=c1c2ccccc2oc2ccc(NCCCN3CCOCC3)cc12	-108*
CC(C)c1ccc(N=C2N=C(N)c3ccccc32)cc1	-132*
CCN1CCN(c2ncnc3c2cnn3-c2ccc(Cl)cc2)CC1	-63*
CC(=O)c1ccc(NC(=O)CN(c2c(C)cccc2C)S(C)(=O)=O)cc1	-131*
CCOc1ccc(Nc2n[nH]c(=S)s2)cc1	-112*
Cc1ccc(N2C(=O)c3ccccc3C2O)nc1 (stereo not given)	73
CC(=O)NCCc1nc2cc(NC(=O)c3ccccc3Cl)ccc2n1C	-62*
O=C(Nc1c2c(nn1-c1ccc(F)cc1)CS(=O)(=O)C2)C1CCCC1	-62*
Cc1csc(NC(=O)c2cccnc2Cl)n1	-76*
O=c1c2ccccc2oc2ccc(Oc3ccccc3)cc12	-123*
CSc1ncccc1C(=O)OCc1ccccc1	-66*
CCCCCCCC(=O)Oc1ccc(C(=O)Nc2cc(C)on2)cc1	-93*
c1ccc(-c2nc(-c3ccc(-c4ccon4)s3)no2)cc1	-104*
SMILES	aSyn 5UTR act
C=CCn1c(C)cc(C(=O)CSc2nc3ccccc3[nH]2)c1C	59
N#C/C(=N\Nc1ccc(F)cc1)C(=N)N1CCCCC1	-111*
CCN(CCn1cccn1)C(=O)CCc1nnc(-c2ccccc2)o1	-73*
Cc1cc(NC(=O)/C=C/c2ccc(Cl)cc2)no1	-78*
Cc1c(C(=O)OC(C)C)sc(N)c1C(=O)OC(C)C	-120*
CC1=Nc2cc(C(=O)NCC3CCCO3)ccc2Sc2ccc(Br)cc21 (stereo not given)	-113*
OC1c2cc(Br)ccc2N=C2CCCN21 (stereo not given)	-88*
COCC1CCN(Cc2nc(-c3cccs3)no2)C1 (stereo not given)	-72*
Clc1ccc(/C=N/Nc2nnc(Cl)c3ccccc23)cc1	-165*
CC(C)(C)c1cc(-n2ccnc2)n2ncc(-c3ccc(Cl)cc3)c2n1	-67*
O=C(Nc1nc2ccccc2[nH]1)c1ccc(Cl)cc1	66
COc1cccc(N2CCN(C3C4CC5CC(C4)CC3C5)CC2)c1 (stereo not given)	-95*
O=C(c1ccc(Br)cc1)c1coc2ccc(O)cc12	-92*
CC(C)n1nnnc1SCC(=O)Nc1ccc2c(c1)OCCO2	-109*
COC(=O)C1=C(C)Nc2ccc(C)cc2S1	-64*
Cc1c2ccccc2nc2c(F)c(NC(C)C)c(F)c(F)c12	-106*
Cc1nnc(SCC(=O)Nc2nc(-c3ccccc3)cs2)n1N	-81*
Cc1ccccc1C(=O)Nn1cnc2ccccc2c1=O	-79*
O=C(OCc1nc2ccccc2s1)c1ccccc1O	-137*
O=C1CCCC/C1=C/Nc1ccc(C(=O)O)cc1	-72*
C=CCn1c(=O)c(C(=O)Nc2ccc(C)cc2)c(O)c2ccccc21	-76*
CC(C)c1ccc(NC(=O)N2CCOCC2)cc1	-107*
CCOC(=O)c1c(C)nc(-c2ccccc2)nc1N	-120*
COCCCN(C(C)=O)c1nc(-c2ccccc2)cs1	-146*
Nc1c(C(=O)NC2CCCC2)sc2nc(-c3cccs3)ccc12	-74*
SMILES	aSyn 5UTR act
Cc1cc(C)nc(Nc2n[nH]c(COc3ccccc3)n2)n1	-110*
CCCCNc1c(-c2cccc(-c3cc(C(C)=O)cs3)c2)nc2ccc(C)cn12	-71*
Cc1cccc(Nc2nc(-c3ccc(F)cc3)cs2)n1	-137*
COC(=O)c1c(NC(=O)c2ccccc2)sc2c1CC(C)(C)OC2	-69*
CC1CCN(C(=O)c2cc3c(=O)n4ccccc4nc3s2)CC1	-78*
Cc1cc2c3c(ccc(C)c3n1)N=CN2c1ccccc1	54
Cc1nnc(-c2ccccc2)c(=O)n1/N=C/c1c(O)ccc2ccccc12	83
CN(C)CCNc1ncnc2c1cnn2-c1ccc(Cl)cc1	-93*
COc1ccc2oc(=O)c(C(=O)Nc3ccccc3C)cc2c1	-199*
CCOc1ccc(NC(=O)c2ccccc2OC)cc1	-140*
O=C(Nc1cccc([N+](=O)[O-])c1)Nc1ccc2c(c1)OCCO2	-129*
CCN(CC)CCCNc1ccc(-c2nnc(-c3ccc(OCC(C)C)cc3)o2)cn1	121
COc1ccc(C(=O)c2c[nH]c3ccccc23)cc1	-196*
